ELG1 DNA repair = inhibitors of ELG1-dependent DNA repair in HEK293T cells | Potency, µM (titrated, usually from 46.1 µM), without a hit: top-dose activity change, negative = inhibition, hits mostly inhibitors | AID 504467 | hit rate 2.3% among 330,000 | HEK293T ELG1-luciferase reporter, luminescence, 16 h; DNA damage induced by 5-fluorouridine; note: potency is the fitted concentration of half-maximal effect; nearly all actives have a fitted effect of over 55% in size
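Step one: seed 2,000 cells per well. Step two: pin-transfer compound or DMSO alongside 5-fluorouridine. Step three: incubate 16 hr, 37 °C, 5% CO2. Step four: add ONE-Glo, wait 30 min, read luminescence.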
RORg inh = ROR gamma (mouse) transcription inhibition. P51450. Drosophila S2 Gal4-RORgamma UAS-luciferase reporter, 20 h. Potency, µM (titrated, usually from 53.6 µM), inactives show top-dose activity change, negative = inhibition, hits mostly inhibitors. hit rate 5.4% among 310,000. AID 2551; note: potency is the fitted concentration of half-maximal effect; nearly all actives have a fitted effect of over 60% in size
Target sequence (P51450 whole entry, looked up, the tested form may be a part): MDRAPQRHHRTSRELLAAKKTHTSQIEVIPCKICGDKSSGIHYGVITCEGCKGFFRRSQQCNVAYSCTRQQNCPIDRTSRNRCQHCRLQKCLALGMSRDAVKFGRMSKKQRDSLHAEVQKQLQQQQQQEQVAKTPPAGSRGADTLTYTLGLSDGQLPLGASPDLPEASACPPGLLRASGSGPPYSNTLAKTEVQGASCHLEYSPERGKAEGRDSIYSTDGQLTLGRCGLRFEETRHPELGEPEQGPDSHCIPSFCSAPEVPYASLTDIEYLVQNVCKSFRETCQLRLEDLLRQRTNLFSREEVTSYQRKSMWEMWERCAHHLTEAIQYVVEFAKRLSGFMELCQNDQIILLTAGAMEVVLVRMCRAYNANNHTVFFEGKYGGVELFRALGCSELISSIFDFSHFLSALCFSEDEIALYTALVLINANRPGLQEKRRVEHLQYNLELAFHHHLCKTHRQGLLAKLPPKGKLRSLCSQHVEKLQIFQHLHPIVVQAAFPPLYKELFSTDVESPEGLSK
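Luciferase reporter read in Schneider cells carrying Gal4-RORγ (mouse) and UAS-Photinus luciferase; cells given compound 1 h before 700 uM copper sulfate induction, then incubated 20 h at ambient temperature.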
DT40 TDP1 no CPT = qHTS for Inhibitors of human tyrosyl-DNA phosphodiesterase 1 (TDP1): qHTS in cells in absence of CPT. Potency, µM (titrated, usually from 46.2 µM), inactives show at the top dose activity change, negative = growth inhibition, actives largely listed as inhibitors. AID 686978, 2013. hit rate 15% among 420,000. DT40 Tdp1-/- hTDP1 cells, no CPT, ATP luminescence, 48 h; note: potency is the fitted concentration of half-maximal effect; nearly all actives have a fitted effect of over 55% in size
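Chicken DT40 Tdp1-/- cells stably complemented with human TDP1 were seeded at 400 cells/well with DMSO in place of 20 nM camptothecin. After compound pinning, cells grew at least 48 hr at 37 °C; viability read by CellTiter-Glo luminescence.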
VP16 counter = inhibits Gal4-VP16 luciferase reporter, ROR gamma counter-screen; hit rate 3.5% among 310,000; Drosophila S2 Gal4-VP16 UAS-luciferase, luminescence, 20 h; Potency, µM (highest dose often 53.6 µM), without a hit: top-dose activity, negative = inhibition, actives largely listed as inhibitors;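 note: Gal4-VP16 expression switched on by copper sulfate through the metallothionein promoter; potency is the fitted concentration of half-maximal effect; nearly all actives have a fitted effect of over 50% in size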
IL1B secr inh = inhibitors of inflammasome signaling (IL-1 beta secretion) | activity change, % at 57.5 µM | THP-1 LPS/ATP IL-1B secretion, AlphaLISA, 16 h; stronger effect = lower value | hit rate 4.7% among 360,000; in the data active = activity change below about -50%; inconclusive = mostly about -30% to -49%
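Secreted IL-1B measured by AlphaLISA bead assay after 16 h compound exposure of THP-1 cells; compounds (final up to 57.5 uM) added 1 h before LPS (250 ng/mL) and ATP (1.25 mM) stimulation; lower signal means less secretion.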
DT40 TDP1 CPT = growth inhibition of DT40 Tdp1-/-;hTDP1 cells with camptothecin (screen for TDP1 inhibitors); chicken DT40 Tdp1-/-;hTDP1 cells + 20 nM CPT, ATP luminescence, 48 h; hit rate 12% among 420,000; AID 686979; Potency, µM (series often up to 46.2 µM), inactives show at the highest dose activity change, negative = growth inhibition, usual class: inhibitors; note: potency is the fitted concentration of half-maximal effect; nearly all actives have a fitted effect of over 55% in size
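Chicken DT40 Tdp1-/- cells complemented with human TDP1, 400 cells/well, exposed to compounds plus 20 nM camptothecin for at least 48 h at 37 C; viability read as ATP content by CellTiter-Glo luminescence.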
Numbers without * were called inactive; ! = not confirmed by another sample; [ ] = another dose, or the depositor's remark. Rows were chosen to be rich in hits. Some 21% of all compounds tested hit in one or more screens of this group. Unless noted, calls come from the whole dose curve; as a rule, active = well fitted curve in the direction sought with a large enough effect; inconclusive = small, poorly fitted or top-dose-only effect, or another doubt; inactive = no such curve, though single readings can be large; an effect the other way counts as inactive or inconclusive. % is set by controls: 0 for no effect and ±100 for the full control effect.

Screening CC1CCN(S(=O)(=O)N2CCC(C(=O)NCc3ccccc3Cl)CC2)CC1 returned DT40 TDP1 no CPT 13µM* and DT40 TDP1 CPT inconclusive.
N/C(=N\OC(=O)c1ccc(Cl)cc1)c1ccccn1 was read as ELG1 DNA repair inconclusive, RORg inh 8.9µM*, DT40 TDP1 no CPT -4%, VP16 counter 10µM*, IL1B secr inh -23 and DT40 TDP1 CPT -9%.
`O=C(C[C@@H]1CC[C@H](NC(=O)Cc2ccccn2)[C@@H](CO)O1)NCCc1ccccc1` gave DT40 TDP1 no CPT 4%, IL1B secr inh -2 and DT40 TDP1 CPT 1%.
`N=c1c2c(-c3ccccc3)c(-c3ccccc3)n(Cc3ccccc3)c2ncn1CCO` gave ELG1 DNA repair 12%, RORg inh 7%, DT40 TDP1 no CPT -120%, VP16 counter -13%, IL1B secr inh -107* and DT40 TDP1 CPT -118%.
For COc1ccc(Cl)cc1NC(=O)CN(C)C(=O)c1sccc1-c1ccccc1 the results were ELG1 DNA repair inconclusive, DT40 TDP1 no CPT inconclusive, IL1B secr inh 14 and DT40 TDP1 CPT inconclusive.
Cc1cc(C)nc(-n2nc(C)cc2NC(=O)c2ccc(S(=O)(=O)N3CCOCC3)cc2)n1 was read as ELG1 DNA repair 2%, RORg inh -11%, DT40 TDP1 no CPT -24%, VP16 counter -4%, IL1B secr inh 11 and DT40 TDP1 CPT -30%.
`O=C(N/N=C/c1cc(Br)c(O)c(Br)c1O)c1cccnc1` gave ELG1 DNA repair inconclusive, RORg inh inconclusive, DT40 TDP1 no CPT inconclusive, VP16 counter inconclusive, IL1B secr inh 60 and DT40 TDP1 CPT 21µM*.
Cc1[nH]n(-c2ccccc2)c(=O)c1/C=N/c1nn[nH]n1 was read as ELG1 DNA repair 13%, RORg inh -2%, DT40 TDP1 no CPT inconclusive, VP16 counter -6%, IL1B secr inh 35 and DT40 TDP1 CPT inconclusive.
O=C(COc1ccc(S(=O)(=O)N2CCCC2)cc1)NCC1CCCO1 (centres undefined) was read as ELG1 DNA repair -2%, RORg inh 1%, DT40 TDP1 no CPT 0%, VP16 counter -5%, IL1B secr inh 7 and DT40 TDP1 CPT 25%.
O=S(=O)(O)c1cc(O)c(N=Nc2ccc(O)cc2O)c2ccccc12 was read as DT40 TDP1 no CPT inconclusive, IL1B secr inh -26 and DT40 TDP1 CPT inconclusive.
Clc1ccc(-n2ncc3c(N4CCCCCC4)ncnc32)cc1 was read as ELG1 DNA repair inconclusive, RORg inh inconclusive, DT40 TDP1 no CPT inconclusive, VP16 counter 14µM*, IL1B secr inh -6 and DT40 TDP1 CPT inconclusive.
Screening CCCNC(=O)CCCCn1c(=S)[nH]c2c([nH]c3ccc(OC)cc32)c1=O returned ELG1 DNA repair 1%, RORg inh -2%, DT40 TDP1 no CPT 5.8µM*, VP16 counter -4%, IL1B secr inh 6 and DT40 TDP1 CPT 5.8µM*.
Screening COc1ccc(Cn2c(CO)cnc2SCc2cccc(C)c2)cc1 returned DT40 TDP1 no CPT 26µM* and DT40 TDP1 CPT inconclusive.
Screening COc1ccc(-c2csc(NC(=O)CCNC(=O)c3ccco3)n2)cc1OC returned ELG1 DNA repair -23%, DT40 TDP1 no CPT 16µM*, IL1B secr inh -18 and DT40 TDP1 CPT inconclusive.
`COc1ccc(NC(=O)c2cc(-c3ccco3)nc3ccccc23)cc1` gave DT40 TDP1 no CPT inconclusive, IL1B secr inh 11 and DT40 TDP1 CPT -10%.
For CCC(CO)(CO)N(CC(=O)Nc1ccc(OC)cc1)CC(=O)Nc1ccc(OC)cc1 the results were ELG1 DNA repair inconclusive, RORg inh 11%, DT40 TDP1 no CPT 2%, VP16 counter -3%, IL1B secr inh -6 and DT40 TDP1 CPT -12%.
`Cc1ccc(C)c(NC(=O)Cn2c(=O)n(Cc3ccccc3)c(=O)c3oc4ccccc4c32)c1` gave DT40 TDP1 no CPT 5.8µM* and DT40 TDP1 CPT 4.6µM*.
Screening CCN(C(=O)COC(=O)CNC(=O)c1ccc(Cl)cc1Cl)c1c(N)n(Cc2ccccc2)c(=O)[nH]c1=O returned ELG1 DNA repair 3%, DT40 TDP1 no CPT 14%, IL1B secr inh 2 and DT40 TDP1 CPT -7%.
COC(=O)C[C@H]1C[C@H]2c3cc(NC(=O)Nc4ccc(C(F)(F)F)cc4)ccc3O[C@H]2[C@@H](CO)O1 was read as DT40 TDP1 no CPT 26µM*, IL1B secr inh -4 and DT40 TDP1 CPT inconclusive.
For COCCn1c(SCc2csc(-c3ccccc3)n2)nc2ccccc21 the results were ELG1 DNA repair inconclusive, RORg inh inconclusive, DT40 TDP1 no CPT 18µM*, VP16 counter 2%, IL1B secr inh inconclusive and DT40 TDP1 CPT 16µM*.
`COCCNC(=O)CSc1nc2ccc(N3CCOCC3)cc2c(=O)n1CCc1ccccc1` gave ELG1 DNA repair -28%, RORg inh 3.5µM*, DT40 TDP1 no CPT -17%, VP16 counter inconclusive, IL1B secr inh -19 and DT40 TDP1 CPT inconclusive.
CCCCn1c(N)c(N(CCOC)C(=O)COC(=O)CCOc2ccc(C)cc2)c(=O)[nH]c1=O was read as ELG1 DNA repair 2%, DT40 TDP1 no CPT -1%, IL1B secr inh 0 and DT40 TDP1 CPT -15%.
`Cc1ccc(C)c(N(C(=O)c2snc(C(N)=O)c2N)C(C(=O)NCC2CCCO2)c2ccc(C)o2)c1` (centres undefined) gave ELG1 DNA repair inconclusive, RORg inh -2%, DT40 TDP1 no CPT 10µM*, VP16 counter -2%, IL1B secr inh -3 and DT40 TDP1 CPT 16µM*.
`Cc1c(C(=O)Nc2ccccc2)sc2nc[nH]c(=O)c12` gave ELG1 DNA repair inconclusive, RORg inh 34%, DT40 TDP1 no CPT -9%, VP16 counter 27%, IL1B secr inh -19 and DT40 TDP1 CPT 7%.
For COc1cc(NC(=O)c2cnc(N)o2)cc(C(=O)Nc2cccc(C(F)(F)F)c2)c1 the results were ELG1 DNA repair 15µM*, RORg inh inconclusive, DT40 TDP1 no CPT 13µM*!, VP16 counter inconclusive, IL1B secr inh -21 and DT40 TDP1 CPT 21µM*!.
`CCOC(=O)[C@@H]1[C@H]2COc3ccc(Br)cc3[C@H]2N2C(=O)N(c3ccc(F)cc3)C(=O)[C@@]12C` gave ELG1 DNA repair 0%, RORg inh -21%, DT40 TDP1 no CPT inconclusive, VP16 counter 6%, IL1B secr inh 12 and DT40 TDP1 CPT -27%.
For CC1CCN(c2nc3c(c(=O)n(C)c(=O)n3C)n2CCSc2nc3ccccc3s2)CC1 the results were ELG1 DNA repair 23µM*, RORg inh -42%, DT40 TDP1 no CPT 21µM*, VP16 counter 2%, IL1B secr inh 17 and DT40 TDP1 CPT 10µM*.
CCN1CCN(CCCNC(=O)C2CCN(c3nnc(-n4c(C)ccc4C)s3)CC2)CC1 was read as ELG1 DNA repair inconclusive, RORg inh 3%, DT40 TDP1 no CPT inconclusive, VP16 counter 0%, IL1B secr inh -19 and DT40 TDP1 CPT -26%.
